PubChem BioAssay AID1159506 (National Center for Advancing Translational Sciences (NCATS), 2015)
Whole data set: some 59,000 sequences, median the read-out near -0.00055, cut for the lowest 2% near -2. The sample as a whole holds a higher share of the lowest values than the screen did.

assay: Identification of proteins required for the processing of the EWS-FLI1 nascent transcript; details: TC32 Ewing sarcoma NR0B1-luc vs CMV-luc (EWS-FLI1 target promoter against control promoter), 48 h; screened at 20 nM (by protocol);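 further: robust z of luciferase light less the median z of siRNAs with the same seed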
Outline: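 TC32 Ewing sarcoma cells carrying NR0B1-promoter or CMV-promoter luciferase reporters were reverse-transfected with single siRNAs at 20 nM, three per gene genome-wide. Luminescence was read after 48 h and normalized to non-targeting controls.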

Sequence	seed-corrected z-score
UAAGAUAUGAACUCUGACG against ZNF234	0.548
UAAUUAAUAUCGUCCAGAG against C6orf120	-0.208
UUGUCAAACAGGACUGAGU against AZIN2	-0.00443
UAGCUGUGUGGAUCAGUGC against LOC642502	-2.62
AAGAGCAGUAUAGCCCUUG against FAM219B	-2.73
UCUGGAUCAAAGGGUGUUG against TMEM134	-4.42
AAAGACACCGUAGCUGAGG against MFNG	-0.181
UGGGAUACCCUCCUUGUCU against UBA52	-2.1
AUCUUUGUUGCGGAGACUG against OR2T34	-0.514
AAACACUCCACUGAUGUGC against IFT140	-0.256
UUUUGAUUGAGAGGAUCGU against MBD2	0.911
AAUAUUGUAAGAAGAAGGG against NT5C3B	0.882
UAUUUGACUAGGCGACUUC against NET1	-2.17
AGUUCGAUUAGCUAAGGCC against SYNRG	-0.0555
UUCGCAAUGUUGGUUCACC against TEX15	-0.211
UCGGUUGCGAAUCAGAAUC against NOTCH2	-2.01
UUGGGUACCUCAGUCCACA against SNRPD2	-2.98
AAUCUAAUAGGAUUUGUUA against CTBP2	-0.167
UAUAUCACCAUAUAAUCAC against ADRA2B	-0.259
AAUGAGGCAGGCAUGUUGG against PNMT	1.18
UUCCUAGAAACCCAGACUG against SPATA31E1	-3.97
UUUCAUUCGGUGAAAGUCC against MTFR1L	-0.547
UCAGGAGCAAAGCUUCUUC against VNN3	0.325

Sequence	seed-corrected z-score
UCACCUACUUCGAUCUUCC against MECOM	-0.295
UGGGUUCCCAGUAACACUC against RPRD2	-0.107
AAAUAUAUCUCUUGGAUCU against LRRC75A-AS1	0.788
AACUGGGACUUGUUUUACC against FAM83F	0.219
AUCGAUUCCAUUUCAAGGC against SERHL	0.0431
UUAGCUGCAUCCUUGCUGG against CELSR3	-2.13
AAAUUAAUCUUCUUCAUUC against COX17	0.109
UUAGCUGCUAGAAACAAGG against CCNT1	-2.99
UUUGUUCCAGGGAUGUACU against CYCS	0.577
UCACCUUCCGCUUCGACUU against FAM181B	2.19
UUUAUGACCUCAUUAAGUC against LHCGR	0.284
UCAGGUAGAGCAUAGCUUG against SPX	-1.13
ACAGAUGUCACACUCGAAG against ZNF581	0.251
UCUGUUUUGAAGGACCUCU against ENTPD6	0.116
UUAAGAGUGACUCAAUUUG against MGAT2	-0.219
UUUAAUGUAACUCCCACUU against DLGAP2	0.4
UCAGAGUUGGUGACUAUGC against MUC21	0.222
UCGGUAGUAGUAAUCGUGC against PNPLA1	0.335
UAUUUCGAAAAUAAUCUCC against TMEM18	-0.129
UUCUUACACCUGACGAAGC against WNT5B	0.217
UCAAUGUUCACCACACGGC against PLEKHH1	-2.41
UGAGUUCUGAUCGCAGUUC against MCC	-0.00975
AAUACAAUAGCAUAUACUC against RBBP9	0.306

Sequence	seed-corrected z-score
UUUGCGGUCACAAUUGGGC against IGFBP5	-0.759
UAGUUGUUCAGCGAGGUCC against CEP250	-0.0255
UCAUAGUCCAUUCAGAGUU against CEACAM19	0.0695
UGUACAAUGAGGAAGCUUC against LOC728903	-0.125
AACAGGACAAUUUUAGCAC against OR1L1	-2.6
UUUCUCAACUGCAUGAAAG against LINC00264	-0.13
UCAGCUGAUAUCUUGUUGC against UBOX5	0.0283
UGAUAGAUGAAUAUCAUCC against KIAA0232	-0.728
AGAGUGACCAGUCCGGUAG against CIDEA	0.43
UUUCGGUUCCUUGAAACCA against DBNL	-0.0899
UUCAUAACGAGUUGGAGCC against RPL30	-2.42
UCACUUAGCAUGGGUAUUG against TMOD4	-0.648
UUGAGUGAGAAGAUCAGUG against PAH	-0.365
UUCAGGACGAUCUUGACAG against CHRDL2	-0.237
UUGUUUGCAGGAAGGGAGG against LOC643770	-0.34
UGUCAAACUGGUGCUGUUG against NAGLU	-0.208
UCCAGUAGCACCAUAGUUC against ZNF449	-0.629
UACGUGUUGAUUUGUCAGC against ANKZF1	0.382
UAUGGGAGUGUCAAUAAUC against PDHB	-0.681
UCAAUAUCCAGACCUGGUG against SF3A1	-2.88
AUCACGUUUAUGUCCAUUG against BMPER	-0.464
UGCAUAGACAGAUUAAGCC against SEC22A	-0.0597
UCCGUUUCCACAUGGUCGC against TEKT4	0.747

Sequence	seed-corrected z-score
AAGAUAAUAAAAACGUAGG against SLC2A14	0.0262
UAUAGUGAAGAGAUAUGCC against ADGRL2	0.229
UAUCUUUAAAGUGUAUCUA against FAM230B	0.596
UUGAGUUCCAAGAGGACCC against TPBG	0.978
UCUUGCAACAGAGCCCUGA against TESK1	-0.681
UUGUCCUUCAGGAACACCG against EPB41L1	0.385
UACCUGAAAACCUAGUUUC against TBPL1	-0.106
UGUUUAGUAGCAGAUCUCC against PSMD6	-2.83
UCACGUGUAAAGGAUCACG against RTN4IP1	0.0887
UUGUAGACGAGCUGGAUGC against ADAMTSL5	-0.759
AGCUUGAGAAUUUACUUGG against HIST1H2BL	-2.21
UCUUCGGUCAUGAAUGAGG against TAT	-0.586
UAGUCAACAAUGUCACAUC against ELOVL7	-0.576
UACUUGACUGAAAUGUCUC against ZNF829	-0.616
AAAGCGACAUUGUUUGACC against COPB2	-2.18
UUAGAGUCAUGCAUGAGGG against MROH7	-0.225
UUCGCAUUGCUUCUAACUC against UACA	0.538
AGAGUUGUUGUCAUCUUCC against CACNA1S	-0.313
UUUCAUGCGACGGUUUUGG against HOXC4	-0.731
AUUUAUUCCGGACACGUGG against GLI4	-2.01
UCCAUUUCAGGAGCUACGC against OTULIN	-2.32
UCUGCUCCCACAAUGAAAC against RPLP0	-2.42
AGUGUGACAAGAACGUGCC against MYL6P5	-0.946

Sequence	seed-corrected z-score
UAGUAUGCGGUGGUGAUGG against RAB3A	-0.77
UAAACCUCCACCUAAGAGC against ELP4	0.275
UCUCCAACCAAUUGCCUCC against LOC200726	-0.147
UCUUUAUCACGGUCAAAUG against GPALPP1	-0.108
AACAGGCUCAGGGAUAUUG against MORN2	-1.84
UAAUCGAAAAACUUCAAUG against CLN5	-0.147
UUUCGUCAACAGUUCAAUC against USP34	-0.287
UUUAUGGGCUCUUUUGACG against ENPP5	-0.349
ACAGUGGAAACCUCACUUC against FOXP3	0.0552
UAAGUUCACUGUUCCAUAU against EDEM2	0.761
AGAUGAAAAAGUAAGGCCG against TRIM58	-0.628
UCUAAUACAAGGUUCAUAU against SNRPEP2	-2.56
UUCAUGUUCAGAGUCAACG against SSRP1	1.02
UAGGCGAAUACAGUUAGGG against PRDM11	-0.0836
UCACGGUCAACAAAGUAGG against BRINP1	-2.87
UAGGUUGUGAAUGUGGUCG against FBXL8	-3.1
UCUGAGAUAACAGUUCCUG against LOC644681	-0.647
UUCGUGCUGGGUUAUCUCG against COL24A1	0.737
UAGACGUGCACGAACACGC against MOB3A	-0.135
AGAAUUCUGAGGGCGGAGC against UCN2	-0.561
UUUGGUAACCUCUAGGUGC against RUFY2	0.0818
ACUUGUAACAGAUCAGCUC against TKFC	0.791
UGACAUUCCAAGGUUGUAG against TAS2R60	0.323

Sequence	seed-corrected z-score
UAAAGGGUUGUGGGAAAUG against LRRC30	-1.26
UUAUCUGUGACAUAAGUUG against ALG13	-2.26
AUUGAGUAUCACGUCAUCC against TTLL4	-2.43
UCUGGAAUUUGACUGCUCG against RPL24	-0.838
AUGUGGAUCAGAAGUAUCA against OR2T10	0.476
UUGGAGCAAAAUACAGUGG against NQO1	0.331
UCAGUAGCAACUGCCCUUU against MGAT4EP	-2.02
AACUCUUCACGUACUAGCC against PKD2	0.287
UGUAGUAAUGUGAUUUUCC against CTBP2	1.22
UAUUUAGCAAUGCAGAACU against RPP25L	0.342
UUUGUUCAUCACGAAAGUC against SDHAF3	-0.383
UAUAAGUCUGGGAUAUCUG against CATSPERD	-0.549
UUUGGUCCAAAUUCACUCC against C2orf76	-2.66
UGAUAACCCACAUUGAAGG against DEGS1	-0.494
UCUGGUACUGUGAAGGGUC against TSPYL5	0.606
AGACUGAGCAGUAGGACUC against SLC35E4	-2.41
UGAUGUUCAGCAUCUUCUC against UBTF	-0.484
AUCGUAGUCAGUGUAUCUG against PPARGC1B	-0.163
